Assay results: ChEMBL document CHEMBL1157539, “Thousands of chemical starting points for antimalarial lead identification” (Nature, 2010)

Experiments:
Format in all cases: functional
Plasmodium falciparum [1] = test: GSK_TCMDC: Inhibition of Plasmodium falciparum 3D7 in whole red blood cells, using parasite LDH activity as an index of growth. Test compounds present at 2uM
Plasmodium falciparum [2] = test: GSK_TCMDC: Inhibition of Plasmodium falciparum Dd2 in whole red blood cells, using parasite LDH activity as an index of growth. Test compounds present at 2uM
HepG2 = test: GSK_TCMDC: Percent inhibition of human HepG2 cell line. Test compounds present at 10uM.

| Structure (SMILES) | Inhibition (Plasmodium falciparum [1]) [%] | Inhibition (Plasmodium falciparum [2]) [%] | Inhibition (HepG2) [%] |
| --- | --- | --- | --- |
| CC(=O)N(Cc1nc(-c2cc(Cl)c(Cl)s2)cs1)c1c(C)cccc1C | 98 | 95 | 5 |
| O=C(O)C(F)(F)F.O=C1CCCN1CCCNCc1ccc(-c2ccc(-c3nc4cc(F)ccc4[nH]3)cc2)cc1 | 100 | 99 | 16 |
| COc1cc2nc(N(C)Cc3cc4c(Cl)cccc4s3)nc(N)c2cc1OC.Cl | 90 | 27 | 32 |
| Cl.O=C(Nc1ccnc2ccccc12)NC1CCN(Cc2ccccc2)CC1 | 96 | 43 | 18 |
| CCOc1cc(C(=O)NCc2cc(Cl)cc(Cl)c2)ccc1-c1nc2cc(Cl)ccc2[nH]1 | 100 | 5 | 1 |
| O=C(NCc1ccc(Cl)c(Cl)c1)c1ccc(-c2nc3ccc(F)cc3[nH]2)cc1 | 93 | 9 | 0 |
| O=C(NCc1cccc(C(F)(F)F)c1)[C@@H]1CCCN1C(=O)c1ccc(O)c(-c2ccc(Cl)c(Cl)c2)c1 | 99 | 97 | 0 |
| COc1ccc(CCNc2nc(NCCc3cnc[nH]3)nc(NCc3cccc4ccccc34)n2)cc1OC | 98 | 16 | 2 |
| CCN(CCN(C)C)Cc1ccc(-c2ccc(NS(=O)(=O)c3cccc(Cl)c3)cc2)cc1.O=C(O)C(F)(F)F | 97 | 40 | 43 |
| CCOc1ccc2c(c1)C(C)(c1ccc3c(c1)C(C)CC(C)(C)N3)CC(C)(C)N2 (centres undefined) | 94 | 3 | 5 |
| CCNc1cc(C(=O)N[C@@H](Cc2ccccc2)[C@H](O)CNC2CCCC2)cc(N2CCCC2=O)c1 | 98 | 98 | 8 |
| Cc1cc(N)c2cc(NC(=O)c3ccc4ccccc4c3)ccc2n1.Cl | 100 | 99 | 33 |
| O=C(Nc1cccc(F)c1)NC1CCN(CCCCCNC(=O)C2CC2c2ccc(Cl)c(Cl)c2)CC1 (centres undefined) | 100 | 12 | 41 |
| CCOc1ccc2c(=NN=Cc3cccc(F)c3)cc(C)[nH]c2c1 | 100 | 100 | 0 |
| O=C(/C=C/c1ccc(Cl)c(Cl)c1)NCCCCCN1CCC(NS(=O)(=O)c2cc(Cl)cc(Cl)c2)CC1 | 83 | 5 | 7 |
| Cc1cc(C2CCN(CCCCNC(=O)c3ccc(NC(=O)c4ccc(Cl)cc4)cc3)CC2)c(C)cc1OC(C)C.Cl | 100 | 92 | 22 |
| OCCN1CCN(C(=S)Nc2ccccc2)CC1 | 97 | 7 | 6 |
| Cc1noc(C)c1-c1ccc2c(Nc3ccc([N+](=O)[O-])cc3)c(C(N)=O)cnc2c1.Cl | 100 | 98 | 4 |
| COc1ccc2nccc([C@@H](O)CN3CCC(NCc4ccc5nnsc5c4)CC3)c2c1.O=C(O)C(=O)O | 99 | 0 | 16 |
| Oc1cccc(-c2cnc3ccc(NCc4ccc(F)cc4)nn23)c1 | 91 | 66 | 0 |
| COCCCNC(=O)C1CCN(C(c2ccc(Cl)cc2)c2ccc(Cl)cc2)CC1 | 91 | 63 | 5 |
| COc1ccc(N2CCN(CCCCNC(=O)c3ccc(NC(=O)c4cc(C(F)(F)F)cc(C(F)(F)F)c4)cc3)CC2)c(OC)c1 | 100 | 99 | 30 |
| CC(=O)Nc1ccc(CN2CCC(NC(=O)c3ccc(-c4cccc(OC(C)C)c4)s3)CC2)cc1.O=C(O)C(F)(F)F | 89 | 13 | 14 |
| CC(C)c1ccc2c(c1)c(SC(C)(C)C)c(CC(C)(C)C#N)n2Cc1ccc(Cl)cc1 | 96 | 95 | 0 |
| FC(F)(F)c1cccc2c(NN=Cc3ccccc3)ccnc12 | 100 | 90 | 10 |
| CO/C(=C\C=C\c1cc2cc(Cl)c(Cl)cc2[nH]1)C(=O)NCCCN1CCN(c2cccc(O)c2)CC1 | 91 | 100 | 46 |
| CC(=O)Nc1ccc(OCCN(CC(C)C)c2ccc(C(F)(F)F)c(C#N)c2)c(Cl)c1 | 96 | 95 | 13 |
| CCc1cc(N2CCN(c3ccccc3F)CC2)nc(SCc2ccc(C(=O)NC3CC3)o2)n1 | 90 | 94 | 9 |
